Three compounds from PubChem BioAssay (NCATS) can be followed below.

Experiment [1] concerns the target Glucocorticoid receptor (Homo sapiens) (UniProt P04150). The experiment in a line: qHTS assay for small molecule agonists of glucocorticoid receptor signaling (AID 588532; active = well fitted curve in the direction sought with a large enough effect in the signal ratio, with a control signal flat; the % refers to the signal ratio;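 also: 100% = dexamethasone at 0.1 µM and 0% = DMSO only wells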). The following applies: HeLa MMTV-bla, beta-lactamase ratio, agonist, 18 h; activation: stronger effect = higher value, percent of dexamethasone control, DMSO zero. In a few lines: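 Quantitative HTS using CellSensor MMTV-bla HeLa cells in charcoal/dextran-treated serum; compounds tested up to 92 uM. After 18 h at 37 C, CCF4 dye reported reporter induction.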
A general note: In qHTS, concentration-response curves come from the screen itself.

Experiment [2] shares this target. As to the kind of experiment: qHTS assay for small molecule antagonists of glucocorticoid receptor signaling (AID 588533; active = well fitted inhibition curve with a large enough effect in the signal ratio, with a control signal flat, not every such curve was filed as active; the % refers to the signal ratio;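 also: cells stimulated with 2 nM dexamethasone as agonist; % is scaled to controls: 0 for no effect and ±100 for the full control effect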). In a few lines:
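Antagonist-mode qHTS: compound titrations added to GRE-bla HeLa cells, then dexamethasone 2 nM final; 18 h, 37 C. CCF4 FRET fluorescence normalized to dexamethasone and DMSO; IC50 from Hill fit.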

Experiment [3] has as its target Peroxisome proliferator-activated receptor delta (Homo sapiens) (UniProt Q03181). As to the kind of experiment: qHTS assay for small molecule agonists of peroxisome proliferator-activated receptor delta signaling (AID 588534).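 Also: 0% = DMSO basal wells and 100% = positive control agonist at 10 µM.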 The method in brief: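 Agonist-mode beta-lactamase reporter readout (CCF4 dye, 2 h at RT) after 18 h at 37 °C exposure to a titration; Hill-equation fitting gave EC50 and maximal response.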

A short description of experiment [4]: qHTS assay for small molecule antagonists of peroxisome proliferator-activated receptor delta signaling (AID 588535; active = well fitted inhibition curve with a large enough effect in the signal ratio, with a control signal flat, not every such curve was filed as active; the % refers to the signal ratio;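 as to max response: cells co-treated with a PPAR-delta agonist as stimulator during compound exposure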). The conditions noted are these: HEK293T PPARd-UAS-bla, beta-lactamase FRET ratio, 18 h; 460 nm channel. In a few lines:
(§1)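 Titrations were run on PPAR-delta-UAS-bla HEK293T cells in charcoal/dextran-stripped serum, incubated 18 h at 37 C. CCF4 fluorescence (460/530 nm) after 2 h RT; Hill equation yields IC50 and maximal response.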

Experiment [5] concerns the target Peroxisome proliferator-activated receptor delta (Homo sapiens) (UniProt Q03181). The description is as above. The method in brief: as §1
The target in experiment [6] is Peroxisome proliferator-activated receptor gamma (Homo sapiens) (UniProt P37231). The experiment in a line: qHTS assay for small molecule agonists of peroxisome proliferator-activated receptor gamma signaling (AID 588536; active = well fitted curve in the direction sought with a large enough effect in the signal ratio, with a control signal flat, not every such curve was filed as active; the % refers to the signal ratio;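 also: 0% = DMSO basal wells and 100% = rosiglitazone at 2 µM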). The method in brief: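 This is an agonist-mode beta-lactamase reporter assay in HEK293 PPAR-gamma-UAS-bla cells with 1% charcoal/dextran FBS. Compound titrations ran 16 h at 37 C before CCF4 detection. EC50 and efficacy are Hill fits scaled to 2 uM rosiglitazone (100%) and DMSO basal.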
Peroxisome proliferator-activated receptor gamma (Homo sapiens), sequence (P37231 whole entry, looked up): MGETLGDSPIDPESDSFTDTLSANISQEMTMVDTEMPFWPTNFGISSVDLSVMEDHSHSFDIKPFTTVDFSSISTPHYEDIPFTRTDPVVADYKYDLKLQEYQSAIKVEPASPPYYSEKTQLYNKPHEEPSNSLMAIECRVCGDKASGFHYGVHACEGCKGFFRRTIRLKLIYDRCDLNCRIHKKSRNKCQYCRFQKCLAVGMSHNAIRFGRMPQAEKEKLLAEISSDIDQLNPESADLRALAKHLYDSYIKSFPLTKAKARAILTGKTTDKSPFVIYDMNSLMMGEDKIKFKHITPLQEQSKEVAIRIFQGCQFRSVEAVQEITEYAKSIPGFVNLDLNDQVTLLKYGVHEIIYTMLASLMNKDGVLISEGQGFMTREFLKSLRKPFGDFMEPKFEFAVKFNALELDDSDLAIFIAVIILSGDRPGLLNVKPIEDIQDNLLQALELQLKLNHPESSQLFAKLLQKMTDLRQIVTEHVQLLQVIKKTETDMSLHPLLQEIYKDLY

For experiment [7] the target is unchanged. As to the kind of experiment: qHTS assay for small molecule antagonists of peroxisome proliferator-activated receptor gamma signaling (AID 588537; active = well fitted inhibition curve with a large enough effect in the signal ratio, with a control signal flat, not every such curve was filed as active; the % refers to the signal ratio;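 also: reporter cells co-stimulated with 50 nM rosiglitazone agonist during compound treatment; % of control where 0% means no effect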). In a few lines: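 Antagonist-mode β-lactamase reporter screen run as a titration series. HEK293 PPARγ-UAS-bla cells are stimulated with rosiglitazone (50 nM final) for 16 h, then CCF4 is read at 460/530 nm. Data are scaled between DMSO and rosiglitazone and fitted to the Hill equation.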

Experiment [8] addresses Vitamin D3 receptor (Homo sapiens) (UniProt P11473). The experiment in a line: qHTS assay for small molecule antagonists of vitamin D receptor signaling (AID 588541).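 Also: receptor activated by calcitriol during compound treatment; series mostly up to about 77 µM; % is scaled to controls: 0 for no effect and ±100 for the full control effect.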 The method in brief: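 Antagonist-mode beta-lactamase reporter assay: HEK293T VDR-UAS-bla cells were exposed to titrated compound alongside 1-alpha,25-dihydroxyvitamin D3 at 3 nM final for 16 h. Values were normalized to the 50 nM agonist control and DMSO basal, with IC50 and efficacy from Hill equation fits.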

The target in experiment [9] is Retinoic acid receptor RXR-alpha (Homo sapiens) (UniProt P19793). As to the kind of experiment: qHTS assay for small molecule agonists of retinoid X receptor alpha signaling (AID 588544).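 As to activation: 0% = DMSO basal wells and 100% = reference agonist.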
Retinoic acid receptor RXR-alpha (Homo sapiens), sequence (P19793 whole entry, looked up): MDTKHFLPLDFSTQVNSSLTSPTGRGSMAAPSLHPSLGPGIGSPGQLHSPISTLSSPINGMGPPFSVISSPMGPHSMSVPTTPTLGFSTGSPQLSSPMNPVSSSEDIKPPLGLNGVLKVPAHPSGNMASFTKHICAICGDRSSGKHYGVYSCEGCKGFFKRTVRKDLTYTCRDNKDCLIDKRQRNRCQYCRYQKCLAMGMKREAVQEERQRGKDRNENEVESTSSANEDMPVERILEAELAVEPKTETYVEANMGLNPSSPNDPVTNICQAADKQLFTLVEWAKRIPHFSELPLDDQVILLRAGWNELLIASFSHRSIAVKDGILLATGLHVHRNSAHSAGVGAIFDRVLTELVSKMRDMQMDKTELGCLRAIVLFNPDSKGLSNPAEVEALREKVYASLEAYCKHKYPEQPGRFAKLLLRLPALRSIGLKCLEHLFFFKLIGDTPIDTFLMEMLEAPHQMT
The target in experiment [10] is Thyroid hormone receptor beta (Homo sapiens) (UniProt P10828). The experiment in a line: qHTS assay for small molecule agonists of thyroid hormone receptor beta signaling (AID 588545).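 Also: 0% = DMSO only and 100% = 10 nM T3.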 The method in brief:
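Stimulation of a TR-driven beta-lactamase reporter was quantified in GripTite HEK 293 cells. Compound series ran for 18 hrs; curves were normalized to T3 and DMSO controls and fitted to yield EC50.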

A short description of experiment [11]: qHTS assay for small molecule antagonists of retinoid X receptor alpha signaling (AID 588546; active = well fitted inhibition curve with a large enough effect in the signal ratio, with a control signal flat, not every such curve was filed as active; the % refers to the signal ratio;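 also: cells stimulated with 9-cis-retinoic acid as agonist; % is scaled to controls: 0 for no effect and ±100 for the full control effect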). The conditions noted are these: HEK293T RXRa-UAS-bla, beta-lactamase ratio, antagonist mode; measured here: W530 green channel, cytotoxicity proxy. In a few lines:
(§2)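 Beta-lactamase reporter inhibition, read as CCF4 fluorescence ratio (ex 405, em 460/530 nm) after 2 h at RT. HEK293T UAS-bla cells, 2500/well, were stimulated with 9-cis-RA at 500 or 100 nM final alongside test compound for 18 h at 37 C.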

Experiment [12] addresses Retinoic acid receptor RXR-alpha (Homo sapiens) (UniProt P19793). The experiment is described as above. The conditions noted are these: HEK293T RXRa-UAS-bla, beta-lactamase ratio, antagonist mode. In a few lines:
as §2

Experiment [13] addresses Thyroid hormone receptor beta (Homo sapiens) (UniProt P10828). The experiment in a line: qHTS assay for small molecule antagonists of thyroid hormone receptor beta signaling (AID 588547; active = well fitted inhibition curve with a large enough effect in the signal ratio, with a control signal flat, not every such curve was filed as active; the % refers to the signal ratio;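 also: cells stimulated with 0.4 nM T3 agonist during compound exposure; series mostly up to about 77 µM; % is scaled to controls: 0 for no effect and ±100 for the full control effect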). The conditions noted are these: TR-UAS-bla HEK293, beta-lactamase ratio, antagonist mode, 18 h. In a few lines: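 Inhibition of T3-driven (0.4nM final) beta-lactamase reporter activity was measured over 0.59 nM to 92 uM compound after 18 h at 37 C. The cells were GripTite HEK293 TR-UAS-bla in charcoal/dextran-stripped serum, with CCF4 ratio read-out and IC50 from Hill fits.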

The nature of experiment [14]: qHTS assay for small molecule activators of the p53 signaling pathway (AID 651743; active = well fitted activation curve with a large enough effect in the signal ratio, not every such curve was filed as active; the % refers to the signal ratio; also: series mostly up to about 92 µM; % of control where 0% means no effect). The following applies: HCT-116 p53RE-bla, beta-lactamase FRET ratio, 16 h; activation: stronger effect = higher value. The method in brief:
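After 16 hours compound treatment at 37 C, HCT-116 cells stably expressing p53RE-driven beta-lactamase were loaded with LiveBLAzer B/G FRET substrate for 2 hours at room temperature. Fluorescence intensity served as the p53 activation read-out.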

The nature of experiment [15]: qHTS assay for small molecule activators of the nuclear factor-kappa B (NF-kB) signaling pathway (AID 651749; active = well fitted activation curve with a large enough effect in the signal ratio; the % refers to the signal ratio; also: series mostly up to about 77 µM; % of control where 0% means no effect). The following applies: NF-kB-bla ME-180 cells, beta-lactamase FRET ratio, 16 h; activation: stronger effect = higher value. In a few lines:
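Activation measured after 16 hr compound treatment at 37C, 5% CO2, of 2,000 ME-180 cells/well stably expressing an NF-kB response element–driven beta-lactamase reporter, via FRET-disruption fluorescence.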

The nature of experiment [16]: qHTS assay for environmental chemicals that activate the Aryl hydrocarbon Receptor (AhR) signaling pathway (AID 651777; active = well fitted curve in the direction sought with a large enough effect; an effect the other way counts as inactive or inconclusive; also: nearly all actives have a fitted effect of over 15% in size; also: potency is read from the fitted curve at half-maximal effect; as to activation: % of control where 0% means no effect). The conditions noted are these: 1A2-DRE human hepatoma cells, luciferase, 24 h; activation: stronger effect = higher value. The method in brief:
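Quantitative HTS in stably transfected human liver-derived cells whose luciferase gene sits downstream of the CYP1A2 promoter and dioxin response element. After 24 hr exposure at 37 C, One-Glo luminescence was measured.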

For experiment [17], the target named is Peroxisome proliferator-activated receptor alpha (Homo sapiens) (UniProt Q07869). As to the kind of experiment: qHTS assay for small molecule agonists of the peroxisome proliferator-activated receptor alpha (PPARalpha) signaling pathway (AID 651778; active = well fitted curve in the direction sought with a large enough effect; an effect the other way counts as inactive or inconclusive; also: % of control where 0% means no effect). The conditions noted are these: PathHunter PPARalpha complementation, chemiluminescence, 6 h; max response: stronger effect = higher value. In a few lines: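 Chemiluminescence from complemented enzyme reported PPARalpha activation in cells after 6 hr of compound treatment at 37 C. The detection reagent was incubated for 60 min at room temperature, and compounds were scored as agonists.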
Peroxisome proliferator-activated receptor alpha (Homo sapiens), sequence (Q07869 whole entry, looked up): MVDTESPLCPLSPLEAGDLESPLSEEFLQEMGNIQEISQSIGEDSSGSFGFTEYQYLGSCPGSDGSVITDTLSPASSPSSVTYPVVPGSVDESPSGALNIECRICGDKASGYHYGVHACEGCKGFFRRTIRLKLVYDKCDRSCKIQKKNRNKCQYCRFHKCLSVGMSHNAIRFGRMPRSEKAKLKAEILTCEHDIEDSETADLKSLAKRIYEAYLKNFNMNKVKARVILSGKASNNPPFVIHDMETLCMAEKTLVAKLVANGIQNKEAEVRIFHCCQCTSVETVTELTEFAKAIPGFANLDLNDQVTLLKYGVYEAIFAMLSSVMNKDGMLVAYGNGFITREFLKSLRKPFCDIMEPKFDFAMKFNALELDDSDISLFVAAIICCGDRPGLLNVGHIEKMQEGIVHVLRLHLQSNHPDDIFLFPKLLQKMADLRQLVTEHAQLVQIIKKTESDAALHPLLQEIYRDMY

Experiment [18] in a line: qHTS assay for small molecule agonists of the antioxidant response element (ARE) signaling pathway measured by Nrf2-dependant transcriptional activity - cell viability counter screen (AID 720653; active = well fitted curve in the direction sought with a large enough effect in the repeat runs; an effect the other way counts as inactive or inconclusive; also: % is scaled to controls: 0 for no effect and ±100 for the full control effect). The conditions noted are these: ARE-bla HepG2 viability, CellTiter-Glo ATP luminescence, 16 h; max response: stronger effect = lower value. The method in brief: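 Cytotoxicity counter screen: intracellular ATP quantified by CellTiter-Glo luminescence in the same ARE-bla HepG2 plates, after 16 h compound exposure and a 2 h beta-lactamase substrate step.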

Experiment [19] is described as follows: qHTS assay for cell viability of HEK293 cells (AID 743288; active = well fitted curve in the direction sought with a large enough effect; an effect the other way counts as inactive or inconclusive; also: % is scaled to controls: 0 for no effect and ±100 for the full control effect; nearly all actives have a fitted effect of over 50% in size). The following applies: ATP luminescence (CellTiter-Glo), 18 h; max response: stronger effect = lower value. The method in brief:
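HEK293, 18 h, 37 C, ATP luminescence. Cells at 2,000/well were allowed at least 5 h to settle before dosing; CellTiter-Glo developed 30 min at RT.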

Experiment [20] in a line: qHTS assay for cell viability of the p53RE-bla HCT-116 cell line (AID 743292; active = well fitted curve in the direction sought with a large enough effect; an effect the other way counts as inactive or inconclusive; also: % is scaled to controls: 0 for no effect and ±100 for the full control effect; nearly all actives have a fitted effect of over 55% in size). The method in brief:
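Viability of compound-treated p53RE-bla HCT-116 cells is taken from ATP-dependent luciferase luminescence. Treatment lasts 16 h at 37 C after a 5 h settling period; detection follows 30 min at room temperature.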

Experiment [21] deals with Nuclear receptor subfamily 1 group I member 2 (Rattus norvegicus) (UniProt Q9R1A7). As to the kind of experiment: qHTS assay for small molecule activators of the rat pregnane X receptor (rPXR) signaling pathway (AID 651751; call rule not given here; also: 0% is about no effect). The conditions noted are these: rPXR reporter cells, luciferase (One-Glo), 24 h.
Nuclear receptor subfamily 1 group I member 2 (Rattus norvegicus), sequence (Q9R1A7 whole entry, looked up): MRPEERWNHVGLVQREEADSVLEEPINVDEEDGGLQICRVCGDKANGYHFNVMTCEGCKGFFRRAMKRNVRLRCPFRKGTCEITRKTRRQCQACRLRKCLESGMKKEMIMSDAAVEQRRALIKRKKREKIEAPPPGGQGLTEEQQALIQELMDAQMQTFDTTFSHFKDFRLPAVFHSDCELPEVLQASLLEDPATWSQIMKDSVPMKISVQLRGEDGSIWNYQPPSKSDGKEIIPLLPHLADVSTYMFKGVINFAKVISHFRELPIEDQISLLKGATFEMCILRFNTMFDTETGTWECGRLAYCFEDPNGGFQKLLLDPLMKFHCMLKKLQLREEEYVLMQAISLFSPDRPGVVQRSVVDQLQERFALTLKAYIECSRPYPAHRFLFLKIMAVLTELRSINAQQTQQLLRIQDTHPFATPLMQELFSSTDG
Experiment [22] is described as follows: qHTS assay for small molecule activators of the human pregnane X receptor (PXR) signaling pathway (AID 720659; call rule not given here; also: 0% is about no effect).
In experiment [23] the target is Vitamin D3 receptor (Homo sapiens) (UniProt P11473). As to the kind of experiment: qHTS assay for small molecule agonists of vitamin D receptor signaling (AID 588543).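 Also: 0% = DMSO basal and 100% = reference agonist control.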 In a few lines:
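Measured: β-lactamase reporter activity (CCF4, 405 nm excitation, 460/530 nm emission) in HEK293T VDR-UAS-bla cells after 16 h compound exposure at 37 °C. Normalization against 50 nM 1α,25-dihydroxyvitamin D3 and DMSO; Hill-fit EC50.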

Experiment [24] in a line: qHTS assay for small molecule agonists of retinoid X receptor alpha signaling (AID 588544).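 As to activation: 0% = DMSO basal wells and 100% = reference agonist.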 The conditions noted are these: HEK293T RXRa-UAS-bla, beta-lactamase reporter, 18 h; 530 nm emission.
Experiment [25] can be described thus: qHTS assay for small molecule agonists of the antioxidant response element (ARE) signaling pathway measured by Nrf2-dependant transcriptional activity (AID 720636; active = well fitted curve in the direction sought with a large enough effect in the repeat runs; an effect the other way counts as inactive or inconclusive; also: % of control where 0% means no effect). In a few lines: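 Quantitative HTS format in HepG2 cells stably expressing an ARE-luciferase reporter; 16 hr compound treatment at 37 C, luciferase signal detected with ONE-Glo.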
Experiment [26] deals with Bile acid receptor (Homo sapiens) (UniProt Q96RI1). The experiment in a line: qHTS assay for small molecule agonists of farnesoid X receptor signaling (AID 588527).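 Also: series mostly up to about 77 µM; 0% = vehicle basal and 100% = reference agonist.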 The conditions noted are these: HEK293T FXR-UAS-bla, beta-lactamase ratio, 16 h; activation: stronger effect = higher value. The method in brief:
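Agonist-mode beta-lactamase reporter in GeneBLAzer FXR-UAS-bla HEK293T cells, titration up to 92 uM, 16 h exposure at 37 C, CCF4 fluorescence. Response scaled to DMSO (0%) and 100 uM chenodeoxycholic acid (100%), then Hill-fitted for EC50 and efficacy.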

Results filed as inconclusive are left out. Activity calls are given as the source filed them. Unless noted, calls follow the shape of the full dose curve.

Glucocorticoid receptor (Homo sapiens), sequence (P04150 whole entry, looked up): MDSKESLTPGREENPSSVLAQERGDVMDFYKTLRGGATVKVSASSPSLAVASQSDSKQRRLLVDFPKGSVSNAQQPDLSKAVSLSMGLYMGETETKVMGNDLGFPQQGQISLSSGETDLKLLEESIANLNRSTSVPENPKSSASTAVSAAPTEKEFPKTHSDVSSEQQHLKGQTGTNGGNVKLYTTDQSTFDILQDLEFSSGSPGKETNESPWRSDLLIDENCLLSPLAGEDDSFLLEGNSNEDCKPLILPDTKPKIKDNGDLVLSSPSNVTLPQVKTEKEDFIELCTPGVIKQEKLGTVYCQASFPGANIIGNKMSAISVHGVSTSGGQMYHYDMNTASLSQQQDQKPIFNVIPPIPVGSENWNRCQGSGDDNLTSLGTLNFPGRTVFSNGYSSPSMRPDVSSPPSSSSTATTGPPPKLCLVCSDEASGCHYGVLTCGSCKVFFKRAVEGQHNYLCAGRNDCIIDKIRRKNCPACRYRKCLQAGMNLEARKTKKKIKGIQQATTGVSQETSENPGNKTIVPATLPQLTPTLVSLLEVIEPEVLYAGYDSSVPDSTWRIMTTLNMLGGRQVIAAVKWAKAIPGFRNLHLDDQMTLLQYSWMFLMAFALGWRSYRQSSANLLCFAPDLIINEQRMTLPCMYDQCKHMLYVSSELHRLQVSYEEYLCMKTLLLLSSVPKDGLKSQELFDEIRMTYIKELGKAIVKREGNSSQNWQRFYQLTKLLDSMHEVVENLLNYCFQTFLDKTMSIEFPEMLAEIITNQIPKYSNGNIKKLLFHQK
Peroxisome proliferator-activated receptor delta (Homo sapiens), sequence (Q03181 whole entry, looked up): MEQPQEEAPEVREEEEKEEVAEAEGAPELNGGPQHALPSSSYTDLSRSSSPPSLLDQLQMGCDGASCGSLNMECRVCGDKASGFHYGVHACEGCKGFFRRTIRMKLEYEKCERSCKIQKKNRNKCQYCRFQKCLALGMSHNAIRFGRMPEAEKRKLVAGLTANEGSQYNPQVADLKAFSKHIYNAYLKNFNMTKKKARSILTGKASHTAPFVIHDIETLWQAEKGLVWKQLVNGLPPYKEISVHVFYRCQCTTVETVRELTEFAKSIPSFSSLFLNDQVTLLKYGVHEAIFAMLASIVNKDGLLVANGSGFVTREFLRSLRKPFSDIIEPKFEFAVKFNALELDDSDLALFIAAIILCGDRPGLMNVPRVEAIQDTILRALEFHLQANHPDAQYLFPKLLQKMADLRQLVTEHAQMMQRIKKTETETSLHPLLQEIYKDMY
Vitamin D3 receptor (Homo sapiens), sequence (P11473 whole entry, looked up): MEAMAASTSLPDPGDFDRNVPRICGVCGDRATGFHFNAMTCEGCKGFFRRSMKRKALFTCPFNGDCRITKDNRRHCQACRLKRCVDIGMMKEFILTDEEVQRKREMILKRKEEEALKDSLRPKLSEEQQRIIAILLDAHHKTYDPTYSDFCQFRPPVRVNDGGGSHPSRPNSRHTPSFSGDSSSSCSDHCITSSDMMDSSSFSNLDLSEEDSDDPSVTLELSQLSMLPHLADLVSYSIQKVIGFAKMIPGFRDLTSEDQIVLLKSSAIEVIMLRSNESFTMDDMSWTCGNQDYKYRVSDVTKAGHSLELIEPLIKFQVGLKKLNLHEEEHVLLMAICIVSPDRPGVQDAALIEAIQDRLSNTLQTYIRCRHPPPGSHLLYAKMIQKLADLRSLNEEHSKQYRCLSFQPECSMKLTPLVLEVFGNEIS
Thyroid hormone receptor beta (Homo sapiens), sequence (P10828 whole entry, looked up): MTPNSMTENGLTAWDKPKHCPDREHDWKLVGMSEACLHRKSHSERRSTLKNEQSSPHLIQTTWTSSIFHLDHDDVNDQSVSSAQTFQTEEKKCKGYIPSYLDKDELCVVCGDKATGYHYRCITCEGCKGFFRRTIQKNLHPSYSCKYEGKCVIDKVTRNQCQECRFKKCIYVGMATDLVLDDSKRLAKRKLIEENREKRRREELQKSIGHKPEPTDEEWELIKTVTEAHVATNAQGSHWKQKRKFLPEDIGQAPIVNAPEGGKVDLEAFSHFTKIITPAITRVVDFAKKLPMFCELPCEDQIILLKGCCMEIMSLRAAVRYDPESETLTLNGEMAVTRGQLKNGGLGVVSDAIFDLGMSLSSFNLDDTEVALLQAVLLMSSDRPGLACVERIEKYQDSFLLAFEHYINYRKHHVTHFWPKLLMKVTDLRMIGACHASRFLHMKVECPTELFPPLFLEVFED
Bile acid receptor (Homo sapiens), sequence (Q96RI1 whole entry, looked up): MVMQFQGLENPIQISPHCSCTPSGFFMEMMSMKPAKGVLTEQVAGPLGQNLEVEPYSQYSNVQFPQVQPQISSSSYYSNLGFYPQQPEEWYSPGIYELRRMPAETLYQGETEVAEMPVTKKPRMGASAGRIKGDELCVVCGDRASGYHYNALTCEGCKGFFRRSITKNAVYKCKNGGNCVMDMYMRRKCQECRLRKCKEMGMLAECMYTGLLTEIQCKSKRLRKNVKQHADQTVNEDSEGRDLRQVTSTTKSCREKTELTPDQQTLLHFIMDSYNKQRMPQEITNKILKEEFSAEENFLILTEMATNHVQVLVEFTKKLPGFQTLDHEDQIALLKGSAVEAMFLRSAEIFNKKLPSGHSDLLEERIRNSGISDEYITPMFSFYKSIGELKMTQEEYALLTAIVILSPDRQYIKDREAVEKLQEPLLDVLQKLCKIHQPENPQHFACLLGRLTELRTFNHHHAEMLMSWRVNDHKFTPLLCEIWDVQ

For `Cc1cc(C)nc(Nc2ccccc2)n1`, the activation in experiment [1] is -19% (inactive); in experiment [14], -0.291% (inactive); in experiment [15] it was -2.63% (inactive); in experiment [16], 7.09% (inactive). Moreover, the Potency entry in [2], in experiment [5], in [6], in [7], in experiment [8] and in [9] was “inactive” throughout. The Potency entry in experiment [10] and in experiment [20] was “inactive” each time. For the same compound, the compound was called inactive in experiment [3] and in experiment [22]. Besides, the max response in experiment [4] is -19.7%; in [11], -7.16%; in experiment [12], -45.9% (inactive); in [17] it was 5.23% (inactive); in experiment [18], -4.46% (inactive); in experiment [19], -15.1% (inactive). Besides, the max response in [21] was 11.4% (inactive). Besides, the activity change % (negative = inhibition) in experiment [13] was -4.91% (inactive).

Regarding `[CH3][Sn]([Cl])([Cl])[Cl]`, the activation was -3.55% (inactive) in experiment [1] and -2.75% (inactive) in experiment [14]. For the same compound, the Potency result in experiment [2], in experiment [5], in experiment [6], in experiment [7], in [8] and in experiment [9] was “inactive” each time. Further, the Potency entry in experiment [25] and in experiment [20] was “inactive” throughout. Besides, the compound was called inactive in experiment [3], in experiment [23] and in [22]. Besides, the max response in [4] is -4.62%; in [24], -11.9%; in experiment [11], -11%; in [12], -14.8% (inactive); in [18], -16% (inactive); in [19], -18.6% (inactive). In experiment [21], the max response is -7.26% (inactive).

On to `Nc1ccccc1O`, for which, in experiment [26], the activation is -1.93% (inactive). Further, the result in experiment [3] was inactive. For the same compound, the Potency in [16] is 12.6 µM (active).
